The source of these data is PMC7862700, “An all-to-all approach to the identification of sequence-specific readers for epigenetic DNA modifications on cytosine”.

Assay in all cases: DAPPL (digital affinity profiling via proximity ligation, sequencing); 10 mM Tris-HCl pH 7.5, 50 mM NaCl, 1 mM DTT, 4% glycerol, room temperature, 30 min; GST-TFs on glutathione beads, 16-mer random dsDNA library, 0.1% formaldehyde crosslink after washing; high values mean tight binding
For one test, the target named is T1, FEV (Homo sapiens, UniProt Q99581 1-238).
T1 sequence: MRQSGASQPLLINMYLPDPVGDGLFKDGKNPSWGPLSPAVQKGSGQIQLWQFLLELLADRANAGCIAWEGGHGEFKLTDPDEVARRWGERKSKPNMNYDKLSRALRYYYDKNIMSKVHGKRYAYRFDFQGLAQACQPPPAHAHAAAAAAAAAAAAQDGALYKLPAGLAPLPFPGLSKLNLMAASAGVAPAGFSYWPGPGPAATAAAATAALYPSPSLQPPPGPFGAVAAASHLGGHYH
The note with it: protein: recombinant; tags: N-terminal GST; dsDNA, one strand shown. Put shortly: (§1)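 Pools of DNA-barcoded human transcription factors, expressed in yeast as GST fusions on glutathione beads and combined with a tag-only sample, were incubated with 200 nmole of a 16-mer random double-stranded DNA library. Incubation took 30 min at room temperature in Tris/NaCl/DTT/glycerol buffer and was followed by washing, 0.1% formaldehyde crosslinking, proximity ligation (BsaI/T4 ligase, 1 h, 37 °C), PCR amplification and sequencing on an Illumina NextSeq500. Binding signal is the ratio of a hexamer's read frequency for a factor to its frequency for the tag-only sample.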

Another test addresses ETV5 (Homo sapiens, UniProt P41161 1-510). Particulars: protein: recombinant; tags: N-terminal GST; dsDNA, one strand shown. The method, boiled down:
as §1

The next test deals with HSF1 (Homo sapiens, UniProt Q00613 1-529). Particulars: protein: recombinant; tags: N-terminal GST; chain copies: 3; dsDNA, one strand shown. Put shortly:
as §1

Another test has as its target T2, SPIC (Homo sapiens, UniProt Q8N5J4 1-248).
T2 sequence: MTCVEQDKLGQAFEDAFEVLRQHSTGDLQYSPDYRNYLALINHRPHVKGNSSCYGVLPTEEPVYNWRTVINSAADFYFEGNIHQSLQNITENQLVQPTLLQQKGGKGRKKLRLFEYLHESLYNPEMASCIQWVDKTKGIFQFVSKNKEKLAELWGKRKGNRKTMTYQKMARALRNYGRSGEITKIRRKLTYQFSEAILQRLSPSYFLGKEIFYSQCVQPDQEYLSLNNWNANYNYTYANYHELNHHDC
The note with it: protein: recombinant; tags: N-terminal GST; dsDNA, one strand shown. The method, boiled down:
as §1

For the next test, the target named is ELF4 (Homo sapiens, UniProt Q99607 1-663). Particulars: protein: recombinant; tags: N-terminal GST; dsDNA, one strand shown. The method, boiled down: as §1
The next test addresses T3, ELK4 (Homo sapiens, UniProt P28324-2 1-405).
T3 sequence: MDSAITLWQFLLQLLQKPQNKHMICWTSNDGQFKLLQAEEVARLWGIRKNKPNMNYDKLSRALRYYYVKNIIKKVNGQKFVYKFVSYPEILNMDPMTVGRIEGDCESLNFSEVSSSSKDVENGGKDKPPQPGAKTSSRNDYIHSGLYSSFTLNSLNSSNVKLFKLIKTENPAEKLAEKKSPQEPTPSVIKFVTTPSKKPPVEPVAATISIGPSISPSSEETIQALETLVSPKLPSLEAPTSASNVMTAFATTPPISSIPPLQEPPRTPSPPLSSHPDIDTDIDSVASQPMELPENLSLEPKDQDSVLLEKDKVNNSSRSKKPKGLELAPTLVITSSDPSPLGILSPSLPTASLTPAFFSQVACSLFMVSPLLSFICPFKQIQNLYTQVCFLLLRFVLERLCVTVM
Particulars: protein: recombinant; tags: N-terminal GST; dsDNA, one strand shown. The method, boiled down: as §1

The next test deals with T4, ETV2 (Homo sapiens, UniProt O00321 1-342).
T4 sequence: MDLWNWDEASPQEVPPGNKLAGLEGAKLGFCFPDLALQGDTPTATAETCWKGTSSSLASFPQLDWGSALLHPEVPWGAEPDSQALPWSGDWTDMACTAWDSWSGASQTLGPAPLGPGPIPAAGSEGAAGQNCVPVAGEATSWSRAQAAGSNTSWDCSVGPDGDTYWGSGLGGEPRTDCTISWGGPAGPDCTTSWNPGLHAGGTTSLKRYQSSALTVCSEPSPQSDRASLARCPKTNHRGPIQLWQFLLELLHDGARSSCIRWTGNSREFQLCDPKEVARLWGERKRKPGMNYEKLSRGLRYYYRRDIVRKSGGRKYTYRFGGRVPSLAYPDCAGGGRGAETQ
The note with it: protein: recombinant; tags: N-terminal GST; dsDNA, one strand shown. Put shortly: as §1

The next test deals with T5, ELF3 (Homo sapiens, UniProt P78545 1-371).
T5 sequence: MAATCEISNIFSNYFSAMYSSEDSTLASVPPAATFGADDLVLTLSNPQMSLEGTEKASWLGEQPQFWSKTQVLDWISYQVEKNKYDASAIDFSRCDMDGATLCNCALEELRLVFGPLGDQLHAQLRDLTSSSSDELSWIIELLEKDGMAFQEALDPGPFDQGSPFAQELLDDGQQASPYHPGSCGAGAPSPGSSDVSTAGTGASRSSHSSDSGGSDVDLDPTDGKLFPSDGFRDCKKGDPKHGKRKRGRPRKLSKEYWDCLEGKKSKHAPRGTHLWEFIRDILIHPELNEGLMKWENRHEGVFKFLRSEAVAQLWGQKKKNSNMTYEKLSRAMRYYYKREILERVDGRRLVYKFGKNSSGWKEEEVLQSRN
The note with it: protein: recombinant; tags: N-terminal GST; dsDNA, one strand shown. Put shortly:
as §1

The next test has as its target CRX (Homo sapiens, UniProt O43186 1-299). The note with it: protein: recombinant; tags: N-terminal GST; dsDNA, one strand shown. The method, boiled down:
as §1

In a further test the target is ETV1 (Homo sapiens, UniProt P50549 1-477). Particulars: protein: recombinant; tags: N-terminal GST; dsDNA, one strand shown. Put shortly: as §1
The target in the next test is T6, ERF (Homo sapiens, UniProt P50548 1-548).
T6 sequence: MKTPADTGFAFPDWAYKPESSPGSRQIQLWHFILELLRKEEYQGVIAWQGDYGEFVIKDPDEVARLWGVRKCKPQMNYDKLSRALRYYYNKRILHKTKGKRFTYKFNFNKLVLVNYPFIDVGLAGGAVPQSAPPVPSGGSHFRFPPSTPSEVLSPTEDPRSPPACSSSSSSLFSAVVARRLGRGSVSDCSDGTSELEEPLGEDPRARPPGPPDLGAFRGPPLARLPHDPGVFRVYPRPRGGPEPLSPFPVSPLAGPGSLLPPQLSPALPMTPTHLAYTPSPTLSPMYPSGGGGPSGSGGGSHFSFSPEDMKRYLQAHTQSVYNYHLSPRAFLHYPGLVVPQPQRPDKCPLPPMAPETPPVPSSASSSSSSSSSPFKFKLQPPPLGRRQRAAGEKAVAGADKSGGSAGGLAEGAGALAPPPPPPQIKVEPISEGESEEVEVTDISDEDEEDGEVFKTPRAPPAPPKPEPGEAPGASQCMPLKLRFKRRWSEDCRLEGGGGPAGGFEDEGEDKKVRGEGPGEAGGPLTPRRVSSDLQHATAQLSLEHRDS
Particulars: protein: recombinant; tags: N-terminal GST; dsDNA, one strand shown. The method, boiled down:
as §1

The next test deals with T7, ETV3L (Homo sapiens, UniProt Q6ZN32 1-361).
T7 sequence: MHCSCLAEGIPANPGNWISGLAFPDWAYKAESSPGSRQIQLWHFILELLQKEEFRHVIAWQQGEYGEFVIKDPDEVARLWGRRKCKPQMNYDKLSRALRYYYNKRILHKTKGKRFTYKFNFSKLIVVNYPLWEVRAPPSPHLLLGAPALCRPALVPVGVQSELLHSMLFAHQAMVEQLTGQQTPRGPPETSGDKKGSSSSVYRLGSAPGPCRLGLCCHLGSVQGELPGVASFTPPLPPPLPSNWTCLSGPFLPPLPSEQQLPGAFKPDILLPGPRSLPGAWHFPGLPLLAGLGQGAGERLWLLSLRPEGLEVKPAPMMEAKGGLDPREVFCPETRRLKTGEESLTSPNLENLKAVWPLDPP
Particulars: protein: recombinant; tags: N-terminal GST; dsDNA, one strand shown. The method, boiled down:
as §1

The target of a further test is T8, ETS2 (Homo sapiens, UniProt P15036 1-469).
T8 sequence: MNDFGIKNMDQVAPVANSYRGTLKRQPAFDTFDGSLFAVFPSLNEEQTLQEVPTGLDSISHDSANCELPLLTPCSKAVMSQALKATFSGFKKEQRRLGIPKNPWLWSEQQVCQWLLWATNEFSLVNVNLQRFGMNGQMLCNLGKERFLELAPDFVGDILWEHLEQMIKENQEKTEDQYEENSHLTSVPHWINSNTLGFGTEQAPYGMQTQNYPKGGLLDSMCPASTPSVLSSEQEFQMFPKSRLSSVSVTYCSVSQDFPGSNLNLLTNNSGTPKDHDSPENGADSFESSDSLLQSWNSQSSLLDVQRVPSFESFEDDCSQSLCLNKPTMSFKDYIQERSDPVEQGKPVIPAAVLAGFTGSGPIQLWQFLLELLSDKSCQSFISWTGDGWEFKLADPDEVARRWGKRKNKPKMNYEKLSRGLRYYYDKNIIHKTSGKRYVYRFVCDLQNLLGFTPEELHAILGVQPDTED
Particulars: protein: recombinant; tags: N-terminal GST; dsDNA, one strand shown. The method, boiled down:
as §1

For a further test, the target named is T9, SPDEF (Homo sapiens, UniProt O95238 1-335).
T9 sequence: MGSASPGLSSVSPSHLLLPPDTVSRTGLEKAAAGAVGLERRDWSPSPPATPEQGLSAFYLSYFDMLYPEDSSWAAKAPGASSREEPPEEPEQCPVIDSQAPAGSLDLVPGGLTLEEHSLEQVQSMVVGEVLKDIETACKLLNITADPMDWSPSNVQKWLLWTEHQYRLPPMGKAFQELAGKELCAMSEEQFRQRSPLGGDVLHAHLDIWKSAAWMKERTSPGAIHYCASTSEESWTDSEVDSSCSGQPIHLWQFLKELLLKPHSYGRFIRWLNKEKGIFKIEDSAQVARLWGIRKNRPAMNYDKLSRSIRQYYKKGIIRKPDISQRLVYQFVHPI
Particulars: protein: recombinant; tags: N-terminal GST; dsDNA, one strand shown. Put shortly: as §1

In the next test the target is T10, ETV7 (Homo sapiens, UniProt Q9Y603 1-341).
T10 sequence: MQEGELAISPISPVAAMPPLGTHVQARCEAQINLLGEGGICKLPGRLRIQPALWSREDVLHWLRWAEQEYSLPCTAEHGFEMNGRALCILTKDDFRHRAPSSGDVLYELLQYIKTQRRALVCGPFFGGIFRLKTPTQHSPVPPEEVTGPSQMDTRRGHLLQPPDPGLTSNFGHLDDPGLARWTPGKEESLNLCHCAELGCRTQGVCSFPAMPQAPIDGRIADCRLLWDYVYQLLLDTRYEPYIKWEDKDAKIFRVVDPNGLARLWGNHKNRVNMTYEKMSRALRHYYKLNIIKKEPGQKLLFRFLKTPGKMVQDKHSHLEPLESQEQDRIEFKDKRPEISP
The note with it: protein: recombinant; tags: N-terminal GST; dsDNA, one strand shown. The method, boiled down: as §1

Another test has as its target T11, ELF5 (Homo sapiens, UniProt Q9UKW6-2 1-255).
T11 sequence: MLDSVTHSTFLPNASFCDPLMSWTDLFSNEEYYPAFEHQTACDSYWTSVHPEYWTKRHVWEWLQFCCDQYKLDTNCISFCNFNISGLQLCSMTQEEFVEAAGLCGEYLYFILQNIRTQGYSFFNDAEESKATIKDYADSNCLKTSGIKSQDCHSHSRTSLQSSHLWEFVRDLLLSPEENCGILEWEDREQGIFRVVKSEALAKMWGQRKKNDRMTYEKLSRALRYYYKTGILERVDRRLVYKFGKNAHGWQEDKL
The note with it: protein: recombinant; tags: N-terminal GST; dsDNA, one strand shown. Put shortly:
as §1

A further test addresses T12, ETV3 (Homo sapiens, UniProt P41162-2 1-143).
T12 sequence: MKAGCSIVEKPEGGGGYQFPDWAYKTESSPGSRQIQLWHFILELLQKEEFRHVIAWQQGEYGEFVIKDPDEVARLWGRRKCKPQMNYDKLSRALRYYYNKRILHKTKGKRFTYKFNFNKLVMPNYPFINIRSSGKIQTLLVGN
Particulars: protein: recombinant; tags: N-terminal GST; dsDNA, one strand shown. Put shortly: as §1

In another test the target is ETV6 (Homo sapiens, UniProt P41212 1-452). The note with it: protein: recombinant; tags: N-terminal GST; dsDNA, one strand shown. Put shortly: as §1
ETV6, sequence (P41212 whole entry): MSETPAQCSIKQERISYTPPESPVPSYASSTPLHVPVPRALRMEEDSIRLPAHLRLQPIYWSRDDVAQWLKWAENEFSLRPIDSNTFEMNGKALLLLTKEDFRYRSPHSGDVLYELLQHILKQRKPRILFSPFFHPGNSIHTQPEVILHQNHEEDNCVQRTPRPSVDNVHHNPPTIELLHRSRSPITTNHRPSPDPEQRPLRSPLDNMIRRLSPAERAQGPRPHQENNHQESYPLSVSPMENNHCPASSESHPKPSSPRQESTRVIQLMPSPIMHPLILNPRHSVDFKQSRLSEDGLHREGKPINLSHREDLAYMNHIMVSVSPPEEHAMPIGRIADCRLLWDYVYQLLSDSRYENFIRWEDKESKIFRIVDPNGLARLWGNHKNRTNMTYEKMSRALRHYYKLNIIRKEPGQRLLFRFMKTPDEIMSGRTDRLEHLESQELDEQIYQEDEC

CRX, sequence (O43186 whole entry): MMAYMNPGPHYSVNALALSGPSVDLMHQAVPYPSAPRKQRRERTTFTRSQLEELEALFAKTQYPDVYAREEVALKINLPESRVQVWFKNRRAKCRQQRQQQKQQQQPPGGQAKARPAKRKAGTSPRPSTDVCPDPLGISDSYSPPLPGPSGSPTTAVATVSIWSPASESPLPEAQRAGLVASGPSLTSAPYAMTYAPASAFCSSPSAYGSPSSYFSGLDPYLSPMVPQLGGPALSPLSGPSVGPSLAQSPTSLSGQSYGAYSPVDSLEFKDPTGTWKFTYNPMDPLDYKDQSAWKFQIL
ETV1, sequence (P50549 whole entry): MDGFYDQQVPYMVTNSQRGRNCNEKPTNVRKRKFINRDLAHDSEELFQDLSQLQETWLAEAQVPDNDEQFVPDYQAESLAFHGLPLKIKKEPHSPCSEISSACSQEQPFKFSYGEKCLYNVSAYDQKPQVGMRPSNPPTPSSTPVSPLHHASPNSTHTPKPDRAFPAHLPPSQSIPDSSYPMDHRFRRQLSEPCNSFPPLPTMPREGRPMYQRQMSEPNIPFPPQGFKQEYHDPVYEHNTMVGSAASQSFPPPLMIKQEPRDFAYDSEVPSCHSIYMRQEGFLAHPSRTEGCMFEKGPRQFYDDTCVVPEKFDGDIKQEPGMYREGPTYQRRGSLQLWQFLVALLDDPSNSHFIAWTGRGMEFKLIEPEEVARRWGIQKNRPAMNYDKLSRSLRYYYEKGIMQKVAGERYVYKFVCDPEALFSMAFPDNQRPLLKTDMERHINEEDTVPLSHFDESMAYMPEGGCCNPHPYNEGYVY
ELF4, sequence (Q99607 whole entry): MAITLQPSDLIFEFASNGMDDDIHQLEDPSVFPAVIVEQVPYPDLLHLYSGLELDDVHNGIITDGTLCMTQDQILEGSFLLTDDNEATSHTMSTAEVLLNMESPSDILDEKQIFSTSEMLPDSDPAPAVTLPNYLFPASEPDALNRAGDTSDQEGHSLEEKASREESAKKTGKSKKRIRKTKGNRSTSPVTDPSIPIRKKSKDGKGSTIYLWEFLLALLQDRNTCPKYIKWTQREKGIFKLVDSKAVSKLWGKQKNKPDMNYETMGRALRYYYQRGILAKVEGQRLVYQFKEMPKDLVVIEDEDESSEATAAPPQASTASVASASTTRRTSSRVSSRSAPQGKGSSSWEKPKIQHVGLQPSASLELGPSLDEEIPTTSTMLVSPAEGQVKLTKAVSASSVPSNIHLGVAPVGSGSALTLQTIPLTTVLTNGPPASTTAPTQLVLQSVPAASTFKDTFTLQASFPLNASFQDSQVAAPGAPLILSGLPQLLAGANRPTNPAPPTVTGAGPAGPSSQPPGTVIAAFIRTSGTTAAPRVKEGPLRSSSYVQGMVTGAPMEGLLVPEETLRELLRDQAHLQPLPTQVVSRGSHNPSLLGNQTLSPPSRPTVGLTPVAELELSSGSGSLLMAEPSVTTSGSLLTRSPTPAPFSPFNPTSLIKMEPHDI
ETV5, sequence (P41161 whole entry): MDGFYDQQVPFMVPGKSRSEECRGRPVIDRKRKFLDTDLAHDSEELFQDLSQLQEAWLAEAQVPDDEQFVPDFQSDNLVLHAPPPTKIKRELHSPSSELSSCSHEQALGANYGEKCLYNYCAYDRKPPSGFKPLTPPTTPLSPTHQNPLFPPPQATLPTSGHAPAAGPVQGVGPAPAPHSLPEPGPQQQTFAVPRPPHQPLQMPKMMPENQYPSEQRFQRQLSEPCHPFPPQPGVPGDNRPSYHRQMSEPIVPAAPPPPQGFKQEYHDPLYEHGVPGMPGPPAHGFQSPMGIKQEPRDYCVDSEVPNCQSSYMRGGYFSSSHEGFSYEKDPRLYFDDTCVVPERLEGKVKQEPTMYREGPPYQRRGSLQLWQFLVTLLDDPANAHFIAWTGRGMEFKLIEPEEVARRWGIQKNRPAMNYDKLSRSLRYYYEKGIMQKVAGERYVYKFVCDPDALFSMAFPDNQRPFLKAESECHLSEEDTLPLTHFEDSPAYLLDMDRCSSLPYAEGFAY
HSF1, sequence (Q00613 whole entry): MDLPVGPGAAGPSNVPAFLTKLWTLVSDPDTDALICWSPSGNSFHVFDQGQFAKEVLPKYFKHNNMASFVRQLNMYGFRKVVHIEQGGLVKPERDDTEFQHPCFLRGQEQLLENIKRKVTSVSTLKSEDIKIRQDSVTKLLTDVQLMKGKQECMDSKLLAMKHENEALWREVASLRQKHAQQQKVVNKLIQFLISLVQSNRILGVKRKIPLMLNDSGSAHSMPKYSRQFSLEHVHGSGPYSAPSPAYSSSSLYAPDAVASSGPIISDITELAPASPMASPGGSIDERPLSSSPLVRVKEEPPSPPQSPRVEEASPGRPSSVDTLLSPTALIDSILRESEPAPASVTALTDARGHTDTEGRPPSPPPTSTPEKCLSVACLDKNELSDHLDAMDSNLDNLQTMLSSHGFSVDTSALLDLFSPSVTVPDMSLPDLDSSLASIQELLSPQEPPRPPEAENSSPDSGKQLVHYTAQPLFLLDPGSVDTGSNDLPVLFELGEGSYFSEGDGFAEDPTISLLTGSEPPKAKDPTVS

Regarding TATTAT, the binding signal in the test with FEV is 1.12 fold enrichment (6-mer frequency, TF over GST control); in the test with ETV5 it was 1.3 fold enrichment (6-mer frequency, TF over GST control); with HSF1, 1.69 fold enrichment (6-mer frequency, TF over GST control); in the test with SPIC, 1.35 fold enrichment (6-mer frequency, TF over GST control); in the test with ELF4, 1.27 fold enrichment (6-mer frequency, TF over GST control); with ELK4, 1.35 fold enrichment (6-mer frequency, TF over GST control). Besides, the binding signal with ETV2 was 1.32 fold enrichment (6-mer frequency, TF over GST control); in the test with ELF3, 1.3 fold enrichment (6-mer frequency, TF over GST control); with CRX, 2.4 fold enrichment (6-mer frequency, TF over GST control); with ETV1, 1.26 fold enrichment (6-mer frequency, TF over GST control); in the test with ERF, 1.19 fold enrichment (6-mer frequency, TF over GST control); with ETV3L, 1.24 fold enrichment (6-mer frequency, TF over GST control). The binding signal with ETS2 is 1.16 fold enrichment (6-mer frequency, TF over GST control); with SPDEF, 1.29 fold enrichment (6-mer frequency, TF over GST control); with ETV7, 1.28 fold enrichment (6-mer frequency, TF over GST control); in the test with ELF5 it was 1.2 fold enrichment (6-mer frequency, TF over GST control); with ETV3 it was 1.27 fold enrichment (6-mer frequency, TF over GST control); with ETV6, 1.3 fold enrichment (6-mer frequency, TF over GST control).
